Compound activity (PubChem BioAssay)
An excerpt weighted towards active compounds, which were near 4.1% of everything screened.
hgDAF-12 ag: H. glycines DAF-12 receptor agonists, primary screen, cell-based, luminescence, HEK293, GAL4 fusion, UAS-luciferase; HEK293 GAL4-hgDAF12 UAS-luciferase reporter, agonist luminescence; normalized to butyrate control; activation, % at 6.8 µM; 370,000 compounds, 1.8% hits; AID 687014, 2013;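 active = activation above a cutoff set at the mean of all screened compounds plus 3 SD, cut at about 10% in these data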;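 also: 0% = DMSO wells and 100% = sodium butyrate wells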
DAX1 inh-1: DAX1 (NR0B1) inhibitors, primary screen, cell-based, HEK293, Gal4-DAX1, luciferase luminescence | AID 504766, 2011 | HEK293 Gal4-DAX1 luciferase reporter | 340,000 compounds, 0.99% hits | inhibition, % at 6.75 µM | Nuclear receptor subfamily 0 group B member 1 (Homo sapiens), P51843;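 active = inhibition above the mean over all tested compounds plus 3 SD, cut at about 4.2% in these data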;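 also: 0% = DAX1-transfected cells with DMSO and 100% = empty-vector control cells with DMSO; inhibition shows as a rise in luminescence from relieved DAX1 repression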
hcDAF-12 act: H. contortus DAF-12 nuclear receptor activators, primary screen, cell-based, luminescence, HEK293, lit1-tk-luc reporter; 370,000 compounds, 1.4% hits; activation, % at 6.8 µM; HEK293 hcDAF-12 lit1-tk-luc reporter; 0% DMSO, 100% Δ7-dafachronic acid;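 active = activation above the mean of all tested compounds plus 3 SD, cut at about 5.5% in these data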;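 also: 100% = response to 3 µM Δ7-dafachronic acid high control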
DAX1 inh-2: DAX1 (NR0B1) inhibitors on StAR promoter, primary screen, cell-based, luminescence, SF-1 (NR5A1), full-length DAX-1; HEK293T StAR-luciferase reporter, SF-1/DAX-1 repression relief; inhibition, % at 6.8 µM; 370,000 compounds, 1.1% hits;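 active = inhibition above the mean over all tested compounds plus 3 SD, cut at about 3.6% in these data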;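 also: 0% = DAX-1 cells with DMSO and 100% = cells lacking DAX-1 with DMSO; higher inhibition means more luminescence from relief of DAX-1 repression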
ssDAF12 agonist: S. stercoralis DAF-12 nuclear receptor activators, primary screen, cell-based, luminescence, HEK293, GRIP1 co-expression, lit1-tk-luc; Nuclear hormone receptor DAF-12 (Strongyloides stercoralis); HEK293 ssDAF-12/GRIP1 lit1-tk-luc reporter; % of 3 µM dafachronic acid response; activation, % at 6.8 µM; 370,000 compounds, 1% hits; AID 652126, 2013;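 active = activation above the mean over all tested compounds plus 3 SD, cut at about 0.9% in these data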;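 also: 0% = DMSO-only wells and 100% = 3 µM delta7-dafachronic acid wells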
LXRb hcDAF ctr: LXR agonists, Gal4 luciferase reporter, confirmation, counter-screen for hcDAF-12 agonist project, cell-based, luminescence, HEK293, H. contortus campaign. shares compounds with hcDAF-12 act. HEK293 Gal4-LXR tk-luc reporter, 24 h; normalized: DMSO 0%, positive control 100%. activation, % at 6.8 µM. 3,400 tested, under 10 active;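 active = mean percent activation of the reporter above a cutoff set as the average over tested compounds plus their standard deviation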
Target sequence (P55055 whole entry, looked up, the tested form may be a part): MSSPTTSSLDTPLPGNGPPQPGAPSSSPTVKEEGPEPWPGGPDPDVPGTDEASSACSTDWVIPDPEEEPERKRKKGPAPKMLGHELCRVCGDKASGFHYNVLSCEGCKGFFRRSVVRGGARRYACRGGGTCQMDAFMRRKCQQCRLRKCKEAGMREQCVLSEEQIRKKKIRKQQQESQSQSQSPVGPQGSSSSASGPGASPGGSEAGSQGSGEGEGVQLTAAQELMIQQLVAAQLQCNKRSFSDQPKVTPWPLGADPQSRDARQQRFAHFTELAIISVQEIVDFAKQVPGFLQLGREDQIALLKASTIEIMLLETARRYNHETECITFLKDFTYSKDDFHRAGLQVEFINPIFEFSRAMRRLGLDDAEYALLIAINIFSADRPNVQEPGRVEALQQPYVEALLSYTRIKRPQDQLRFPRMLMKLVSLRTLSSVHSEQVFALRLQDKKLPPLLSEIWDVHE
hcDAF12 ag: H. contortus DAF-12 receptor agonists, confirmation, cell-based, luminescence, HEK293, lit1-tk-luc, triplicate | HEK293 hcDAF-12 lit1-tk-luc reporter; % of Δ7-dafachronic acid response | 3,400 compounds, 61% hits | activation, % at 6.8 µM | shares compounds with hcDAF-12 act | AID 743032, 2013;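 active = mean activation across triplicate tests above the threshold derived from the earlier primary screen, cut at about 5.5% in these data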;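 also: 0% = DMSO only wells and 100% = 3 µM Δ7-dafachronic acid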
Active calls of the source: *; / = not tested or not shown.

SMILES | hgDAF-12 ag | DAX1 inh-1 | hcDAF-12 act | DAX1 inh-2 | ssDAF12 agonist | LXRb hcDAF ctr | hcDAF12 ag
Cn1ccnc1SCC(=O)c1c[nH]c2ccccc12 | 10 | 2 | 9.3* | 3 | 3.8* | 1 | 7.4*
O=C(N[C@H](Cc1ccccc1)C(=O)NCCN1CCOCC1)[C@H]1O[C@@H](n2ccc(=O)[nH]c2=O)[C@H](O)[C@@H]1O | 0 | / | -1 | 0 | 0 | / | /
NS(=O)(=O)c1ccc2nc(NC(=O)CS(=O)(=O)c3ccccc3)sc2c1 | 2 | 0 | 0 | 0 | 0 | / | /
Cc1ccc(NC(=O)c2sc3nc(C)cc(C)c3c2N)cc1 | 12* | 4 | 7.8* | 2 | 0 | 2 | 9.3*
COc1ccc(CN2C(=O)COc3ccccc3C2c2nnnn2C2CCCCC2)cc1 (centres undefined) | 0 | / | 0 | 0 | -1 | / | /
CCn1cc(Cl)c(C(=O)N2N=C3/C(=C/c4cccs4)CCCC3C2c2cccs2)n1 (centres undefined) | 2 | 0 | 6.6* | -1 | -1 | 0 | 5
CCCC[C@H]1C2CC(OC(=O)NCCCC(=O)OCC)C(C2)[C@H]2CCCCN21 (some centres undefined) | 0 | / | -2 | 0 | -1 | / | /
O=C(NNc1nc2ccccc2s1)Nc1ccccc1 | 5 | 1 | 7.2* | 1 | 0 | 1 | 4
O=C(O)COc1ccccc1/C=N/NC(=O)c1cc2ccccc2cc1O | 10 | 0 | 11* | 2 | 2.7* | 0 | 5
Cc1ccc(NC(=O)c2ccc(COc3ccccc3[N+](=O)[O-])o2)nc1 | 3 | 0 | 1 | 0 | -1 | / | /
O=C(N/N=C/c1c(Cl)[nH]c2ccccc12)c1ccc2c(c1)OCCO2 | 8 | / | 9.1* | 0 | 1.3* | 0 | 9.1*
Cc1ccc(-c2cc(C(=O)Nc3ccncc3)c3ccccc3n2)cc1 | 2 | 0 | 0 | 0 | -1 | / | /
Cc1ccc(C(=O)NC(=S)c2c(C)cc3ccccn23)cc1 | 12* | 4 | 7.5* | 2 | 4.1* | 0 | 8.5*
Cc1cc(NS(=O)(=O)c2ccc(NC(=O)CSc3nnc(-c4ccccn4)n3Cc3ccco3)cc2)nc(C)n1 | -2 | / | -3 | 1 | -1 | / | /
COc1ccc(S(=O)(=O)NCC(=O)N2CCN(c3ccccn3)CC2)c(OC)c1 | -3 | / | -4 | -1 | -1 | / | /
CC(=O)Nc1cc2c(ccc3ccccc32)oc1=O | 3 | / | -2 | 0 | -1 | / | /
Nc1cc2nn(-c3ccccc3)nc2cc1Cl | 22* | 2 | 14* | 4.4* | 3.4* | 1 | 17*
CCCNC(=O)c1cc(-c2ccc(OC)cc2)on1 | 10 | 1 | 5 | 2 | -1 | / | /
CN1CCN(C(=O)c2cc3sc4ccccc4c3s2)CC1 | 13* | / | 7.3* | 4.5* | 0 | 1 | 5
CCn1c(C)c(/C=N/Nc2nc3ccccc3s2)c2ccccc21 | 11* | -1 | 12* | 1 | 0 | 0 | 4
COC(=O)/C(C#N)=C/c1c[nH]c2ccccc12 | 10 | 3 | 8.1* | 0 | 0 | 1 | 9.9*
C#CCOCCOCCOCCNc1nc(N2CCN(C(=O)[C@H](CCCCN)n3cc([C@@H](N)CC(C)C)nn3)CC2)nc(N2CCN(C(=O)[C@H](Cc3cc4ccccc4[nH]3)n3cc([C@@H](N)CC(C)C)nn3)CC2)n1 | 4 | / | 8.1* | / | -1 | 0 | 4
Nc1c(C(=O)c2ccc(Br)s2)oc2ccccc12 | 4 | 0 | 3 | 0 | 0 | / | /
O=C(Nc1nc2c(ccc3ccccc32)s1)c1ccco1 | 3 | 1 | 6.7* | 2 | 1 | 1 | 4
O=C(OCc1cn(Cc2cccc(F)c2F)nn1)N1CCOCC1 | -3 | / | 2 | -1 | 0 | / | /
SMILES | hgDAF-12 ag | DAX1 inh-1 | hcDAF-12 act | DAX1 inh-2 | ssDAF12 agonist | LXRb hcDAF ctr | hcDAF12 ag
COc1ccccc1Cc1c(-c2ccc(F)cc2)nc2ccc(Cl)cn12 | 11* | / | 7.0* | 4.0* | 0 | 0 | 1
COc1ccc(C(CCOC(=O)Oc2ccccc2)c2cc(OC)cc(OC)c2)cc1 (centres undefined) | 0 | / | -3 | -1 | -2 | / | /
COc1cccc(NC(=O)C(Cc2ccccc2)NC(=O)C2CCC(C)CC2)c1 (centres undefined) | 6 | -2 | 8.6* | 0 | -1 | 0 | 2
C[C@@H]1CN(C(=O)OC(C)(C)C)CCN1c1ccc(N2CCS(=O)(=O)CC2)c(C#N)c1 | -1 | / | -1 | -1 | -2 | / | /
COc1cc2c(cc1NC(=O)CSc1nnc(-c3cccnc3)n1-c1ccc(Br)cc1)oc1ccccc12 | 3 | / | 0 | 0 | -1 | / | /
O=C(N[C@H](Cc1ccccc1)C(=O)NCCCc1ccccc1)[C@H]1O[C@@H](n2ccc(=O)[nH]c2=O)[C@H](O)[C@@H]1O | -2 | / | -1 | 2 | -1 | / | /
NC(=S)N/N=C/c1ccc(-c2ccc(Cl)c(Cl)c2)o1 | 6 | 1 | 7.1* | -1 | 1.4* | 0 | 9.9*
S=C(Nc1ccccc1)c1nc2ccccc2s1 | 12* | 2 | 9.2* | 1 | 1.1* | 1 | 8.9*
NS(=O)(=O)c1ccc(NC(=S)NCc2ccco2)cc1 | 1 | 2 | 7.2* | 0 | -1 | 0 | 5
Cc1cc(C)c2nc(/N=C(\N)NC(=O)Nc3ccccc3)nc(C)c2c1 | -1 | -1 | -4 | -1 | -2 | / | /
CCn1c(C)cc(/C=C2/SC(=O)N(C(C)C(=O)OC)C2=O)c1C (centres undefined) | 6 | 0 | 0 | 1 | 0 | / | /
Cc1c(/N=C(\[O-])Nc2ccc(Br)cc2)sn[n+]1C | 11* | / | 7.0* | 3 | 1 | 2 | 7.5*
N#CC(c1ccccc1O)N1N=C(c2ccccc2)CC1c1ccccc1 (centres undefined) | 8 | 4 | 9.2* | 1 | 1.6* | 1 | 7.3*
